# Assay outcomes from PubChem.
# Cruzain noTriton = cruzain (T. cruzi) inhibition without detergent; 200,000 tested, 2.3% active; Potency, µM, inactives show max response, negative = inhibition, usual class: inhibitors; purified cruzain, Z-FR-AMC fluorescence, no detergent;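 note: plate controls were enzyme without inhibitor for no effect and buffer without enzyme for full effect; nearly all actives have a fitted effect of over 40% in size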
# Target sequence (P25779 123-467 limits assumed): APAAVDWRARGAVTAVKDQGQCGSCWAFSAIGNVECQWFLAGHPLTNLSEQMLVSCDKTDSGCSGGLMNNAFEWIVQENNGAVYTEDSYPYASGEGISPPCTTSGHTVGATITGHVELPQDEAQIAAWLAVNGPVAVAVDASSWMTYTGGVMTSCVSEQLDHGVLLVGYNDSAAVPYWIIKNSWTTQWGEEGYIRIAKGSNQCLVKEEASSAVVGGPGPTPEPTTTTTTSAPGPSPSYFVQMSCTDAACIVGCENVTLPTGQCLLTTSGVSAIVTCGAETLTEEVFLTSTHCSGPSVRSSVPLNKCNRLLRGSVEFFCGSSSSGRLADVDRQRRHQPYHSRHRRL
#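 Detergent-free condition (0.00005% Triton X-100) in acetate buffer pH 5.5 with DTT. 1.5 nM enzyme and compound were pre-mixed 15 min, then 2 uM Z-FR-AMC substrate added; reaction progress from fluorescence change between first and third reads (60 s).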
# FBPA Giardia inh = Giardia lamblia aldolase inhibition. purified Giardia FBPA. 290,000 tested, 0.71% active. Potency, µM (doses to about 59.6 µM), for inactives: top-dose activity, negative = inhibition, hits mostly inhibitors. A8B2U2. AID 2451; note: nearly all actives have a fitted effect of over 55% in size
# Target sequence (A8B2U2 whole entry, looked up): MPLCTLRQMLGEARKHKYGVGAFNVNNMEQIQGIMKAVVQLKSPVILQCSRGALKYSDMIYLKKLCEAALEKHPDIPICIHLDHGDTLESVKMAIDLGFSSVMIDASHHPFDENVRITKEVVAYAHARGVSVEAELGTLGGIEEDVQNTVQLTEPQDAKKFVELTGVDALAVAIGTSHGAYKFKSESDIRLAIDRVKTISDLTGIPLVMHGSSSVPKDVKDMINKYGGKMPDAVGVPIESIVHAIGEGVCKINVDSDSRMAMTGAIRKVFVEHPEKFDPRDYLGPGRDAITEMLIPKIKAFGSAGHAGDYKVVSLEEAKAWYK
#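 Giardia FBPA (40 nM reagent) was preincubated 10 min at RT with compound (up to 57.5 uM final), then substrate plus GAPDH/TPI/NAD/arsenate coupling system with diaphorase/resazurin was added; resorufin fluorescence (525/598 nm) was read after 20 min.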
# Cruzain Triton = blocks cruzain activity in presence of Triton detergent; P25779; purified cruzain, Z-FR-AMC fluorescence, 0.01% Triton; Potency, µM, without a hit: max response, negative = inhibition, actives largely listed as inhibitors; 200,000 tested, 0.43% active; AID 1478;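 note: plate controls were neutral wells for no effect and buffer without enzyme for full effect; nearly all actives have a fitted effect of over 40% in size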
#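 Purified cruzain (1.5 nM final) was preincubated with compounds for 15 min at room temperature in 100 mM sodium acetate pH 5.5, 5 mM DTT, 0.01% Triton X-100. Reaction started with 2 uM Z-FR-AMC; AMC fluorescence change over 60 s gave activity.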
# Active calls of the source: *; ? = inconclusive; . = no result shown; [ ] = dose if it differs, or a comment. This excerpt belongs to a sample that is enriched for hits. Calls come from the whole dose curve; as a rule, active = well fitted curve in the direction sought with a large enough effect; inconclusive = small, poorly fitted or top-dose-only effect, or another doubt; inactive = no such curve, though single readings can be large; an effect the other way counts as inactive or inconclusive. Unless noted, % is set by controls: 0 for no effect and ±100 for the full control effect; potency is the fitted concentration of half-maximal effect.
SMILES,Cruzain noTriton,FBPA Giardia inh,Cruzain Triton
O=C(Cc1ccc(Cl)cc1)Nc1ccc(N2CCCC2)cc1,6.3µM*,-3%,3%
Oc1ccc(Nc2nc(NCC3CCCO3)c3ccccc3n2)cc1 (stereo not drawn),-27%,-8%,-25%
N#CCCN(Cc1cccnc1)S(=O)(=O)c1ccc(S(=O)(=O)N2CCCCCC2)cc1,?,3%,-2%
COc1ccc(C(=O)Nc2cccc(C(=O)OCc3cc(=O)n4nc(C5CC5)sc4n3)c2)cc1,-4%,.,2%
O=S(=O)(Nc1cccc(Cl)c1)c1ccc2[nH]c3c(c2c1)CCCCCC3,-27%,.,4%
CCOP(=O)(OCC)C(Nc1ccccc1)c1ccc2c(c1)OCO2 (stereo not drawn),13µM*,1%,0%
CC(=O)OCC(NC(=O)C(CCCCNC(=O)OCc1ccccc1)NC(=O)OC(C)(C)C)C1OC(n2ccc(=O)[nH]c2=O)C(OC(C)=O)C1OC(C)=O (stereo not drawn),.,8%,.
COc1ccc(CNc2ncnc3c2c(-c2ccccc2)cn3-c2ccccc2)cc1,6%,.,1%
COc1ccc(C(=O)Nc2ccc(CN3CCOCC3)cc2)cc1Br,.,2%,.
COc1ccc(/C=C/C(=O)OCC(=O)Nc2cc(S(=O)(=O)N(C)C)ccc2Cl)cc1,.,3%,.
COc1cccc(C(=O)N2CCN(Cc3ccccc3C(F)(F)F)CC2)c1,?,?,-4%
COCOc1cc(OC)ccc1C(=O)/C=C/c1cccc(C(F)(F)F)c1,1%,-1%,-1%
CN(C)c1ccc2c(-c3ccccc3)c3ccc(=[N+](C)C)cc-3oc2c1,.,28%,.
COc1cc(/C=C2/SC(=S)N(CC(=O)Nc3nc4ccccc4s3)C2=O)cc(OC)c1OC,13µM*,3%,-4%
CC1=[N+](C)c2c(ccc3cccnc23)C1(C)C,.,2µM*,.
Cc1ccc(Cl)cc1NC(=O)C(C)n1nc(-c2ccccc2)ccc1=O (stereo not drawn),?,.,-5%
O=c1n(Cc2ccc(Cl)cc2)c2sc3c(c2c2ncnn12)CCCC3,25µM*,4%,-13%
O=C1CSC(c2cn(-c3ccccc3)nc2-c2cc3ccccc3oc2=O)N1Cc1ccccc1 (stereo not drawn),?,-11%,28µM*
Cc1cccc(NC(=S)NNC(=O)COc2ccc(Cl)cc2Cl)c1,?,?,0%
COCC(=O)Nc1nc2ccccc2s1,-5%,9%,3%
CC(C)(C)c1cc[n+](/C(C(=S)NC2CC2)=C(/[O-])c2ccc(Cl)s2)cc1,-5%,6.3µM*,-10%
O=C(Nc1nc(-c2cccc([N+](=O)[O-])c2)cs1)C(c1ccccc1)c1ccccc1,10µM*,-6%,-3%
CC1=C(C(=O)Nc2ccc(C)cc2C)C(c2cc(Br)ccc2F)n2ncc(C(=O)Nc3ccc(C)cc3)c2N1 (stereo not drawn),-29%,.,-1%
CC(=O)OCC1OC(C#Cc2ccc(C)cc2C)C=CC1OC(C)=O (stereo not drawn),.,0%[12.9 µM],.
COCCN(C(=O)c1ccccc1)c1nc(-c2ccc(OC)cc2)cs1,.,-4%,.
SMILES,Cruzain noTriton,FBPA Giardia inh,Cruzain Triton
COc1ccccc1OCCn1c(NC(=O)c2ccccc2)nc2ccccc21,1%,.,1%
CCn1cc(C(=O)NCCc2ccc(Cl)cc2)c(=O)c2cc(S(=O)(=O)N3CCOCC3)ccc21,-11%,.,-3%
CC(C)Oc1ccc(CNC(=O)c2ccc(NC(=O)N3CCSc4ncccc43)cc2)cc1,1%,.,-11%
CCOC(=O)c1c(C)oc2c1c1c(c3ccccc32)OCN(Cc2cccnc2)C1,-12%,5µM*,-10%
O=C(Cc1ccccc1)NCC(=O)OCC(=O)c1ccc(Cl)c([N+](=O)[O-])c1,16µM*,2%,?
O=C(CSc1nnc(-c2ccccc2Br)n1-c1ccccc1)c1ccc(F)cc1,?,.,-5%
COc1ccccc1-c1nnc(NC(C)=O)s1,3%,3%,1%
COc1cc(CNc2ccc(O)cc2)cc(Br)c1OCc1ccccc1F,4%,16µM*,-8%
CCN(CC)c1ccc(C(=O)N2CCc3c([nH]c4ccccc34)C2c2ccc(F)cc2)cc1 (stereo not drawn),16µM*,.,1%
C=CCC1(C)OC=Cc2nc3cc(Cl)c(Cl)cc3nc21 (stereo not drawn),.,-1%[12.9 µM],.
O=S(=O)(c1ccc(Cl)c(Cl)c1)N1CCc2nc3ccccc3n2CC1,10µM*,-11%,-6%
CC[C@H]1C(c2ccccc2)=NN(c2ccccc2)[C@@H]1CO,?,-10%[89.2 µM],-8%
CCOc1ccc(NC(=O)CN2CCN(Cc3ccccc3)S2(=O)=O)cc1,-13%,.,-2%
Cc1ccc(SCC(c2ccccc2)N2CCN(C)CCC2=O)cc1 (stereo not drawn),.,4%,.
CCNc1sc(C(=O)c2cccs2)c(N)c1C#N,-10%,2%,1%
NC(=O)c1ccc2nc(-c3ccc(Oc4ccc(Cl)cc4)cc3)[nH]c2c1,.,-12%,.
CCCCC(=O)Nc1ccc(NC(=O)c2ccc([N+](=O)[O-])cc2)cc1OC,-3%,3%,-1%
CC1CCN(S(=O)(=O)c2ccc3nc(Nc4ccc(C#N)cc4)ccc3c2)CC1,32µM*,.,-6%
CC[C@H](C)[C@H](NC(=O)[C@H](Cc1ccc(O)cc1)NC(=O)CNC(=O)[C@@H]1CCCN1C(=O)[C@H](CC(=O)O)NC(=O)[C@@H](N)CS)C(=O)NCC(=O)N[C@@H](CO)C(=O)N[C@@H](CCCN=C(N)N)C(N)=O,.,-1%,.
O=C(COC(=O)CSc1cccc2cccc(Cl)c12)Nc1ncc(C(F)(F)F)cc1Cl,25µM*,-22%,?
COc1ccc(NC(=O)Cn2c(=O)nc(-c3ccccc3)c3ccccc32)cc1OC,14%,.,1%
Cc1ccc(S(=O)(=O)Nc2ccc(Br)cc2C(NCC(=O)O)c2ccccc2)cc1 (stereo not drawn),15%,19%,-12%
Cc1ccc(Nc2nc(-c3sc(NC(=O)c4ccco4)nc3C)cs2)cc1,-26%,-22%,3%
C=CCOC(=O)C(C(C)=O)C(NC(=O)OC)c1ccc(F)cc1 (stereo not drawn),.,2%[12.9 µM],.
O=c1c(O)c(-c2cc(O)c(O)c(O)c2)oc2cc(O)cc(O)c12,13µM*,?,?
SMILES,Cruzain noTriton,FBPA Giardia inh,Cruzain Triton
CCOc1ccc(NC(=O)CSc2nc(C)cc(C)n2)cc1,1%,3%,2%
COc1cc(-c2nnn(CC(=O)Nc3ccc(OC(F)(F)F)cc3)n2)cc(OC)c1OC,?,.,-12%
N#Cc1c(Oc2ccc3ccccc3c2)sc(C(=O)c2ccccc2)c1N,25µM*,0%,4%
N=c1c(C(=O)NCc2ccc3c(c2)OCO3)cc2c(=O)n3ccccc3nc2n1CC1CCCO1 (stereo not drawn),.,0%,.
O=C1NN(C(=O)Nc2ccc(Br)cc2)C(c2ccccc2)C1c1ccccc1 (stereo not drawn),.,-5%,.
CCCCCC(=O)Nc1nnn(CCC)n1,2%,6%,6%
COc1ccc(/C=C2\SC(=S)N(CC(=O)NCCO)C2=O)cc1,.,3%,.
CCOC(=O)c1c(NC(=O)Cn2cnc3scc(-c4ccc(C)cc4)c3c2=O)sc(C)c1C,4µM*,1%,-6%
COc1ccc(Nc2cc(C(=O)NCCCN3CCN(c4ccc(OC)cc4)CC3)c3ccccc3n2)cc1,-6%,.,-27%
Cc1cc(/C=C2\C(=N)N3C(SCc4ccccc4)=NSC3=NC2=O)c(C)n1Cc1ccccc1,3.2µM*,3%,-4%
Cc1cc2nc(-c3cccc(NC(=O)c4cccc5ccccc45)c3)oc2cc1C,-13%,.,-1%
N#CC1=C(N)C(C#N)(C#N)C(c2cccnc2)C2CCCC=C12 (stereo not drawn),?,4.5µM*,-3%
O=C(CSc1nc(-c2ccc(F)cc2)nc2c1Cc1ccccc1O2)Nc1cccc(C(=O)O)c1,-2%,3%,-4%
